Assay results: PubChem BioAssay AID1159580 (chemical genetic matrix, 2015)
“And” between values parts separate entries of the source, which are not always exact repeats. Identical values can stand only once. In all, about 5,500 compounds went through this assay and about 2,000 (36%) were called active. Not shown: some 18% with an inconclusive outcome. Rule as the data show it: active = normalized growth mostly below about 0.91 (no sharp cut-off); inconclusive = no clear call, values can overlap the other calls; inactive = mostly above about 0.92. The list shows a part of the results.

Assay: chemical genetic growth profiling, strain panel (AID 1159580);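 also: tested at 20 µM; growth read once vehicle control cultures reached saturation at 30 °C; 1 = growth at the plate median or of vehicle wells; lower values mean less growth of the strain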
Conditions: growth OD
[1] = S. cerevisiae deletion strains, locus YAR019C, strain CDC15, stronger effect = lower value
[2] = S. cerevisiae deletion strains, locus YBL105C, strain PKC1, stronger effect = lower value
[3] = S. cerevisiae deletion strains, locus YBR135W, strain CKS1, stronger effect = lower value
[4] = S. cerevisiae deletion strains, locus YBR136W, strain MEC1, stronger effect = lower value
[5] = S. cerevisiae deletion strains, locus YBR160W, strain CDC28, stronger effect = lower value
[6] = S. cerevisiae deletion strains, locus YDL017W, strain CDC7, stronger effect = lower value
[7] = S. cerevisiae deletion strains, locus YDL028C, strain MPS1, stronger effect = lower value
[8] = S. cerevisiae deletion strains, locus YDL101C, strain DUN1, stronger effect = lower value
[9] = S. cerevisiae deletion strains, locus YDL108W, strain KIN28, stronger effect = lower value
[10] = S. cerevisiae deletion strains, locus YDL132W, strain cdc53, stronger effect = lower value
[11] = S. cerevisiae deletion strains, locus YDL214C, strain PRR2, stronger effect = lower value
[12] = S. cerevisiae deletion strains, locus YDR052C, strain DBF4, stronger effect = lower value
[13] = S. cerevisiae deletion strains, locus YDR054C, strain cdc34, stronger effect = lower value
[14] = S. cerevisiae deletion strains, locus YDR226W, strain ADK1, stronger effect = lower value
[15] = S. cerevisiae deletion strains, locus YDR477W, strain SNF1, stronger effect = lower value
[16] = S. cerevisiae deletion strains, locus YER123W, strain YCK3, stronger effect = lower value
[17] = S. cerevisiae deletion strains, locus YER133W, strain GLC7, stronger effect = lower value
[18] = S. cerevisiae deletion strains, locus YFL009W, strain cdc4, stronger effect = lower value
[19] = S. cerevisiae deletion strains, locus YFL029C, strain CAK1, stronger effect = lower value
[20] = S. cerevisiae deletion strains, locus YFR003C, strain YPI1, stronger effect = lower value
[21] = S. cerevisiae deletion strains, locus YFR019W, strain FAB1, stronger effect = lower value
[22] = S. cerevisiae deletion strains, locus YFR028C, strain CDC14, stronger effect = lower value
[23] = S. cerevisiae deletion strains, locus YGR040W, strain KSS1, stronger effect = lower value
[24] = S. cerevisiae deletion strains, locus YGR052W, strain FMP48, stronger effect = lower value
[25] = S. cerevisiae deletion strains, locus YGR092W, strain DBF2, stronger effect = lower value
[26] = S. cerevisiae deletion strains, locus YHR030C, strain SLT2, stronger effect = lower value
[27] = S. cerevisiae deletion strains, locus YHR079C, strain IRE1, stronger effect = lower value
[28] = S. cerevisiae deletion strains, locus YHR082C, strain KSP1, stronger effect = lower value
[29] = S. cerevisiae deletion strains, locus YHR205W, strain SCH9, stronger effect = lower value
[30] = S. cerevisiae deletion strains, locus YIL147C, strain SLN1, stronger effect = lower value
[31] = S. cerevisiae deletion strains, locus YJL095W, strain BCK1, stronger effect = lower value
[32] = S. cerevisiae deletion strains, locus YJL128C, strain PBS2, stronger effect = lower value
[33] = S. cerevisiae deletion strains, locus YJL157C, strain FAR1, stronger effect = lower value
[34] = S. cerevisiae deletion strains, locus YJR016C, strain ILV3, stronger effect = lower value
[35] = S. cerevisiae deletion strains, locus YJR066W, strain TOR1 (second series), stronger effect = lower value
[36] = S. cerevisiae deletion strains, locus YJR066W, strain TOR1, stronger effect = lower value
[37] = S. cerevisiae deletion strains, locus YKL048C, strain ELM1, stronger effect = lower value
[38] = S. cerevisiae deletion strains, locus YKL067W, strain YNK1, stronger effect = lower value
[39] = S. cerevisiae deletion strains, locus YKL101W, strain HSL1, stronger effect = lower value
[40] = S. cerevisiae deletion strains, locus YKL193C, strain SDS22, stronger effect = lower value
[41] = S. cerevisiae deletion strains, locus YKL203C, strain TOR2, stronger effect = lower value
[42] = S. cerevisiae deletion strains, locus YLR113W, strain HOG1, stronger effect = lower value
[43] = S. cerevisiae deletion strains, locus YLR133W, strain CKI1, stronger effect = lower value
[44] = S. cerevisiae deletion strains, locus YLR403W, strain SFP1, stronger effect = lower value
[45] = S. cerevisiae deletion strains, locus YML070W, strain DAK1, stronger effect = lower value
[46] = S. cerevisiae deletion strains, locus YMR001C, strain CDC5, stronger effect = lower value
[47] = S. cerevisiae deletion strains, locus YMR205C, strain PFK2 (second series), stronger effect = lower value
[48] = S. cerevisiae deletion strains, locus YMR277W, strain FCP1, stronger effect = lower value
[49] = S. cerevisiae deletion strains, locus YNL006W, strain LST8, stronger effect = lower value
[50] = S. cerevisiae deletion strains, locus YNL020C, strain ARK1, stronger effect = lower value
[51] = S. cerevisiae deletion strains, locus YNL161W, strain CBK1, stronger effect = lower value
[52] = S. cerevisiae deletion strains, locus YNL183C, strain NPR1, stronger effect = lower value
[53] = S. cerevisiae deletion strains, locus YNL207W, strain RIO2, stronger effect = lower value
[54] = S. cerevisiae deletion strains, locus YNL307C, strain MCK1 (second series), stronger effect = lower value
[55] = S. cerevisiae deletion strains, locus YOL078W, strain AVO1, stronger effect = lower value
[56] = S. cerevisiae deletion strains, locus YOL136C, strain PFK27, stronger effect = lower value
[57] = S. cerevisiae deletion strains, locus YOR061W, strain CKA2, stronger effect = lower value
[58] = S. cerevisiae deletion strains, locus YOR119C, strain RIO1, stronger effect = lower value
[59] = S. cerevisiae deletion strains, locus YOR231W, strain MKK1, stronger effect = lower value
[60] = S. cerevisiae deletion strains, locus YOR329C, strain SCD5, stronger effect = lower value
[61] = S. cerevisiae deletion strains, locus YPL031C, strain PHO85, stronger effect = lower value
[62] = S. cerevisiae deletion strains, locus YPL153C, strain RAD53, stronger effect = lower value
[63] = S. cerevisiae deletion strains, locus YPL204W, strain HRR25, stronger effect = lower value
[64] = S. cerevisiae deletion strains, locus YPL209C, strain IPL1, stronger effect = lower value
[65] = S. cerevisiae deletion strains, locus YPL256C, strain CLN2, stronger effect = lower value
[66] = S. cerevisiae deletion strains, locus YPR025C, strain CCL1, stronger effect = lower value
[67] = S. cerevisiae deletion strains, locus YPR106W, strain ISR1, stronger effect = lower value
[68] = S. cerevisiae deletion strains, locus YPR111W, strain DBF20, stronger effect = lower value
[69] = S. cerevisiae deletion strains, strain NNK1, stronger effect = lower value
[70] = S. cerevisiae deletion strains, strain TSCII, stronger effect = lower value

Measured: normalized growth

N#C/C(=N/Nc1ccc(C(F)(F)F)cc1)C(=O)C1CC1
active: S. cerevisiae deletion strains, locus YDL134C, strain PPH21, stronger effect = lower value 0.791 | S. cerevisiae deletion strains, locus YEL061C, strain CIN8, stronger effect = lower value 0.857 | S. cerevisiae deletion strains, locus YLR039C, strain RIC1, stronger effect = lower value 0.565 | S. cerevisiae deletion strains, locus YLR085C, strain ARP6, stronger effect = lower value 0.503 | [42] 0.835 | S. cerevisiae deletion strains, locus YLR262C, strain YPT6, stronger effect = lower value 0.68 | S. cerevisiae deletion strains, locus YML094W, strain GIM5, stronger effect = lower value 0.841 | S. cerevisiae deletion strains, locus YMR307W, strain GAS1, stronger effect = lower value 0.535 | S. cerevisiae deletion strains, locus YNR030W, strain Alg12, stronger effect = lower value 0.773 | S. cerevisiae deletion strains, locus YPL241C, strain CIN2, stronger effect = lower value 0.76
0.482 (active) and 1.02 (inactive): [26]
inactive: S. cerevisiae deletion strains, locus YAL013W, strain DEP1, stronger effect = lower value 0.942 | [1] 0.952 | [2] 0.947 | [3] 0.941 | [4] 0.942 | [5] 0.942 | S. cerevisiae deletion strains, locus YBR229C, strain ROT2, stronger effect = lower value 0.96 | S. cerevisiae deletion strains, locus YCL061C, strain MRC1, stronger effect = lower value 0.978 | [6] 0.953 | [7] 0.938 | [8] 0.976 and 0.966 | [9] 0.937 | [10] 0.937 | [11] 0.904 | [12] 0.953 | [13] 0.95 | S. cerevisiae deletion strains, locus YDR150W, strain NUM1, stronger effect = lower value 0.928 | [14] 0.97 | [15] 0.932 | [16] 0.88 | [17] 0.93 | [18] 0.942 | [19] 0.945 | [20] 0.95 | [21] 0.92 | [22] 0.964 | [23] 0.905 | [24] 0.922 | S. cerevisiae deletion strains, locus YGR078C, strain PAC10, stronger effect = lower value 0.957 | [25] 0.855 | S. cerevisiae deletion strains, locus YGR229C, strain SMI1, stronger effect = lower value 0.948 | [27] 0.958 | [28] 0.989 | S. cerevisiae deletion strains, locus YHR087W, strain rtc3, stronger effect = lower value 0.951 | [29] 0.889 | [30] 0.941 | [31] 0.913 | [32] 0.924 | [33] 0.94 | S. cerevisiae deletion strains, locus YJL187C, strain SWE1, stronger effect = lower value 0.98 | [34] 0.931 | S. cerevisiae deletion strains, locus YJR043C, strain POL32, stronger effect = lower value 0.952 | [35] 0.897 | [36] 0.997 | S. cerevisiae deletion strains, locus YJR075W, strain HOC1, stronger effect = lower value 0.975 | [37] 0.928 | [38] 0.904 | [39] 0.874 | [40] 0.943 | [41] 0.996 | S. cerevisiae deletion strains, locus YLR058C, strain SHM2 (second series), stronger effect = lower value 0.975 | [43] 0.909 | [44] 0.898 | [45] 0.895 | [46] 0.95 | [47] 0.917 | S. cerevisiae deletion strains, locus YMR219W, strain ESC1, stronger effect = lower value 0.986 | S. cerevisiae deletion strains, locus YMR263W, strain SAP30, stronger effect = lower value 0.956 | [48] 0.937 | [49] 0.947 | [50] 0.914 | S. cerevisiae deletion strains, locus YNL128W, strain TEP1, stronger effect = lower value 0.956 | S. cerevisiae deletion strains, locus YNL153C, strain GIM3, stronger effect = lower value 0.981 | [51] 0.949 | [52] 0.941 | [53] 0.95 | S. cerevisiae deletion strains, locus YNL222W, strain SSU72, stronger effect = lower value 0.947 | S. cerevisiae deletion strains, locus YNL298W, strain CLA4 (second series), stronger effect = lower value 0.842 | [54] 0.905 | S. cerevisiae deletion strains, locus YNL322C, strain KRE1, stronger effect = lower value 0.981 | [55] 0.936 | [56] 0.866 | [57] 0.926 | [58] 0.973 | [59] 0.89 | [60] 0.958 | [61] 0.922 | S. cerevisiae deletion strains, locus YPL055C, strain LGE1, stronger effect = lower value 0.83 | [62] 0.929 | [63] 0.894 | [64] 0.955 | [65] 0.977 | [66] 0.95 | [67] 0.951 | [68] 0.912 | S. cerevisiae deletion strains, locus YPR135W, strain CTF4, stronger effect = lower value 0.829 | [69] 0.971 | [70] 0.947 | S. cerevisiae strains, strain wild type, stronger effect = lower value 0.943

N#CC(C#N)=NNc1cc(C(F)(F)F)ccc1OCC(F)(F)F
active: [10] 0.891 | [11] 0.611 | [14] 0.891 | [15] 0.572 | [16] 0.398 | [17] 0.459 | [21] 0.691 | [23] 0.611 | [24] 0.428 | [26] 0.445 | [28] 0.543 | [35] 0.437 | [36] 0.458 | [41] 0.71 | [42] 0.32 | [45] 0.623 | [48] 0.871 | [52] 0.329 | [58] 0.45 | [65] 0.33 | [70] 0.858
inactive: [1] 0.913 | [2] 0.927 | [3] 0.917 | [4] 0.894 | [5] 0.906 | [6] 0.953 | [7] 0.917 | [8] 0.911 | [9] 0.911 | [12] 0.913 | [13] 0.893 | [18] 0.919 | [19] 0.921 | [20] 0.975 | [22] 0.912 | [25] 0.818 | [27] 0.831 | [29] 0.814 | [30] 0.966 | [31] 0.533 | [32] 0.888 | [33] 0.814 | [34] 0.947 | [37] 0.88 | [38] 0.739 | [39] 0.787 | [40] 0.9 | [43] 0.868 | [44] 0.811 | [46] 0.9 | [47] 0.889 | [49] 0.976 | [50] 0.917 | [51] 0.899 | [53] 0.923 | [54] 0.734 | [55] 0.904 | [56] 0.693 | [57] 0.86 | [59] 0.782 | [60] 0.978 | [61] 0.703 | [62] 0.679 | [63] 0.688 | [64] 0.928 | [66] 0.923 | [67] 0.932 | [68] 0.895 | [69] 0.957
